Drawing on the supplement of paper PMC13380429, this text covers morphology score for 39 molecules.

SMILES strings stand for the structures.

The subject of this test is Vero E6 infected with SARS-CoV-2. In words: morphology score (similarity to uninfected cells); higher = more like uninfected cells. Conditions: 24 h.
With `CC1(C)[C@H]2CC[C@]1(C)[C@@H](O)[C@H]2O` [cis-exo-camphanediol-2,3] (10 µM), the morphology score was found to be 0.0601.
In the case of `CN1CCC[C@@H]1CCSc1ccc(O)cc1` (10 µM) it was -0.0396; in that of `CCn1cc(C(=O)O)c(=O)c2ccc(C)nc21` [nalidixic-acid] (10 µM), -0.0613.
Then `OC(CCCN1CCN(c2ncc(F)cn2)CC1)c1ccc(F)cc1` (centres undefined) (10 µM), with 0.0906; and `O=C1CCC[C@@H]2[C@H]3CCCN4CCC[C@@H](CN12)[C@@H]34` [matrine] (10 µM), with 0.0694.
`CC(C)(C)NC[C@H](O)c1ccc(O)cc1Cl` [meluadrine] (10 µM) yielded a morphology score of 0.0145.
Then `CS(=O)(=O)c1ccc([C@@H](CC2CCCC2)C(=O)Nc2nccs2)cc1` (10 µM), with 0.0357.
Then `O=c1nc2ccccc2c2n1CC(CN1CCN(c3ccccc3)CC1)N2` (centres undefined) (10 µM), with 0.221; and `C(#Cc1nc2ncccc2nc1OCCN1CCCC1)c1ccccc1` (0.833333 µM), with 0.0988; and `CC(=C(CCO)SSCC1CCCO1)N(C=O)Cc1cnc(C)nc1N` (stereo in doubt) [fursultiamine] (10 µM), with 0.0723.
In the case of `CC1CC(OC(=O)C(O)c2ccccc2)CC(C)(C)C1` (centres undefined) [cyclandelate] (10 µM) it was 0.115; in that of `CN(C)C(=O)[C@H](O)[C@H](Cc1ccccc1)NC(=O)c1cc2cc(Cl)ccc2[nH]1` (10 µM), 0.225.
`CCC1=C(C)CN(C(=O)NCCc2ccc(S(=O)(=O)NC(=O)N[C@H]3CC[C@H](C)CC3)cc2)C1=O` [glimepiride] (10 µM) had a morphology score of 0.152.
As for `N#Cc1ccc(C2CCCc3cncn32)cc1` (centres undefined) [fadrozole] (10 µM), the morphology score was found to be 0.114.
In the case of `CC(C)(C)NCC(O)COc1ccc(NC(=O)NC2CCCCC2)cc1` (centres undefined) [talinolol] (10 µM) it was 0.0728; in that of `CC(C)(N)C(=O)N[C@H](COCc1ccccc1)C(=O)N1CCC2(CC1)CN(S(C)(=O)=O)c1ccccc12` [ibutamoren] (10 µM), -0.0834.
Then `CN(C)C/C=C/C(=O)Nc1cc2c(Nc3ccc(F)c(Cl)c3)ncnc2cc1O[C@H]1CCOC1` [afatinib] (0.833333 µM), with -0.0622; and `Cc1cc(C)c(N)c(C#Cc2cccc(F)c2)n1` (10 µM), with 0.221; and `COc1ccc(-n2c(SCCCN3C(=O)c4cccc5cccc(c45)C3=O)nnc2-c2ccncc2)cc1` (0.833333 µM), with 0.102.
In the case of `CCC[C@@H]1CC2=CC(=O)CC[C@]2(C)[C@H]2CC[C@@]3(C)[C@@H](CC[C@@]3(O)CCC(=O)O)[C@H]12` (10 µM) it was 0.105.
Take `CC[C@H](CC[C@@H](C)[C@H]1CC[C@H]2[C@@H]3CC=C4C[C@@H](O)CC[C@]4(C)[C@H]3CC[C@]12C)C(C)C` [beta-Sitosterol] (10 µM): the morphology score is 0.119.
Then `N[C@@H](CC(=O)N1CCn2c(nnc2C(F)(F)F)C1)Cc1cc(F)c(F)cc1F` [sitagliptin] (10 µM), with 0.0472; and `Nc1ncnc2c1c(-c1ccc(Cl)cc1)nn2-c1cccc(-c2cnnn2Cc2cccc(-c3ccccc3)c2)c1` (10 µM), with -0.00803.
Then `O=c1cc(-c2ccc(O)cc2)oc2cc(O)cc(O)c12` [apigenin] (10 µM), with 0.129; and `CC(=O)OCC(=O)[C@@]1(O)CC[C@H]2[C@@H]3CCC4=CC(=O)CC[C@]4(C)[C@@]3(F)[C@@H](O)C[C@@]21C` (10 µM), with 0.0369.
As for `CCN(CC)CCOC(=O)C1(c2ccccc2)CCCC1` [caramiphen] (10 µM), the morphology score came to 0.145.
In the case of `CCOC(=O)[C@H](CCc1ccccc1)N[C@@H](C)C(=O)N1[C@H](C(=O)O)C[C@@H]2CCC[C@@H]21` [ramipril] (10 µM) it was 0.0476; in that of `C[C@H](CCC(=O)NCCS(=O)(=O)O)[C@H]1CC[C@H]2[C@@H]3[C@H](O)C[C@@H]4C[C@H](O)CC[C@]4(C)[C@H]3C[C@H](O)[C@]12C` [taurocholate] (10 µM), -0.0884.
Then `Clc1ccc(C2(c3ccc(-c4cn[nH]c4)cc3)CCNCC2)cc1` (0.833333 µM), with 0.29.
In the case of `CC(COc1ccccc1)NC(C)C(O)c1ccc(O)cc1` (centres undefined) [isoxsuprine] (10 µM) it was 0.0115.
The molecule `COc1ccc2c(c1)CN(C)CC2c1ccc(Cl)c(Cl)c1` (centres undefined) [diclofensine] (10 µM) returned a morphology score of 0.0249.
For the molecule `N#Cc1c(N)nc(SCc2csc(-c3ccc(Cl)cc3)n2)c(C#N)c1-c1ccc(OCCO)cc1` [capadenoson] (10 µM), the morphology score is -0.145.
Then `CC(=O)OC[C@H]1O[C@@](COC(C)=O)(O[C@H]2O[C@H](COC(C)=O)[C@@H](OC(C)=O)[C@H](OC(C)=O)[C@H]2OC(C)=O)[C@@H](OC(C)=O)[C@@H]1OC(C)=O` [sucrose-octaacetate] (10 µM), with 0.0471; and `Nn1cnc2cc3ccccc3cc2c1=O` [centazolone] (10 µM), with -0.195; and `OCc1ccc(O[C@@H]2O[C@H](CO)[C@@H](O)[C@H](O)[C@H]2O)cc1` [gastrodin] (10 µM), with 0.19.
In the case of `COC(=O)C1=C(C)NC(C)=C(C(=O)OCCSc2ccccc2)[C@@H]1C` (10 µM) it was 0.0793; in that of `CN1C(=O)N(C)C2C1N(C)C(=O)N2C` (centres undefined) [mebicar] (10 µM), 0.0884; in that of `C=C(CC)C(=O)c1ccc(OCC(=O)O)c(Cl)c1Cl` [etacrynic-acid] (10 µM), -0.0164.
In the case of `O=C(O)c1cccnc1C(=O)O` [quinolinic-acid] (10 µM) it was 0.107.
